Reference: PubChem BioAssay (Tox21)
Values joined by “and” are separate entries in the source; they are usually repeats but may differ in a detail not shown here. Equal entries are not always repeated. Inconclusive results are not listed. Where a call stands in place of a potency, no number is given. More than one record can exist for a structure, and the calls need not agree. Active and inactive are the calls of the source. Unless noted, calls come from the whole dose curve.

Test: qHTS assay to identify small molecule antagonists of the estrogen receptor alpha (ER-alpha) signaling pathway using the BG1 cell line (AID 743080);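 note: BG1 cells stimulated with 17beta-estradiol alongside compound; nearly all actives have a fitted effect of over 25% in size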
Settings: BG1Luc4E2 ERE-luciferase antagonist mode, luminescence; series mostly up to 70.3 µM
Summary of the method: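 Endogenous full-length ER-alpha in BG1-Luc-4E2 cells drives a stably integrated 4×ERE luciferase gene; compounds were tested against 17beta-estradiol over 21.5 h, with luminescence and multiplexed viability fluorescence recorded.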

Row | SMILES | Potency
1 | C=CC(=O)O | inactive
2 | CN1C(CSCC(F)(F)F)Nc2cc(Cl)c(S(N)(=O)=O)cc2S1(=O)=O (centres undefined) | inactive
3 | CC(C)(C)S | inactive
4 | CNc1c2c(nn1C)CCCC2 | inactive
5 | O=C(O)c1cccc(Oc2ccccc2)c1 | inactive
6 | COc1cc(NS(=O)(=O)c2ccc(N)cc2)nc(C)n1 | inactive
7 | O=C(NC(Cc1cc(=O)[nH]c2ccccc12)C(=O)O)c1ccc(Cl)cc1 (centres undefined) | inactive
8 | CCCCCCCCCCCC(=O)OCC(O)CO (centres undefined) | inactive
9 | Cc1cn([C@H]2C[C@H](F)[C@@H](CO)O2)c(=O)[nH]c1=O | inactive
10 | CC(C)(O)CCc1ccccc1 | inactive
11 | CC(C)CC(O)CC(C)C | inactive
12 | Cc1ccc(N(CCO)CCO)cc1 | inactive
13 | CCCCCCCCCCCCCCCC(=O)OCC | inactive
14 | CC(C)(C)C1(CCc2ccc(Cl)cc2)CO1 (centres undefined) | inactive
15 | Cc1ccc(S(=O)(=O)NC(=O)NC2CCCCC2)cc1 | inactive
16 | O=C(O)CNC(=O)c1ccccc1I | inactive
17 | ClC1=C(Cl)C1(Cl)Cl | inactive
18 | OCC(CO)n1cnc(-c2ccc(F)cc2)c1-c1ccnc(Oc2ccccc2)n1 | inactive
19 | CNC1CCCN(c2c(F)cc3c(=O)c(C(=O)O)cn(C4CC4)c3c2OC)C1 (centres undefined) | inactive

Row | SMILES | Potency
20 | CC[C@H]1OC(=O)[C@H](C)[C@@H](O[C@H]2C[C@@](C)(OC)[C@@H](O)[C@H](C)O2)[C@H](C)[C@@H](O[C@@H]2O[C@H](C)C[C@H](N(C)C)[C@H]2O)[C@](C)(O)C[C@@H](C)CN(C)[C@H](C)[C@@H](O)[C@]1(C)O | inactive
21 | CC(C)C(=O)OCCOc1ccccc1 | inactive
22 | CC1=C2[C@@H]([C@H](C)CC[C@H]2/C=C(\C)C(=O)O)[C@H](O)C1 | inactive
23 | CC(=O)OCCC1CCCCC1 | inactive
24 | CC(C)C1CCC(C(=O)N[C@H](Cc2ccccc2)C(=O)O)CC1 (some centres undefined) | inactive
25 | CCCCCCC(O)CCOC(C)=O (centres undefined) | inactive
26 | CC(C)N(C)C | inactive
27 | CC(C)COC(=O)COc1cc(Cl)c(Cl)cc1Cl | inactive
28 | O=CNNC=O | inactive
29 | C=CC(=O)NC(C)C | inactive
30 | CC1CCCC(=O)C1=O (centres undefined) | inactive
31 | O=c1[nH]c2cc(C(F)(F)F)c(N3CCOCC3)cc2n(CP(=O)(O)O)c1=O | inactive
32 | O=P(O)(O)Oc1ccccc1 | inactive
33 | CCC(CO)(CO)CO | inactive
34 | O=C(Nc1ccc(C(=O)O)c(O)c1)c1ccccc1 | inactive
35 | O=C(CCS)OCC(COC(=O)CCS)(COC(=O)CCS)COC(=O)CCS | inactive
36 | CC[C@H]1OC(=O)[C@H](C)[C@@H](O[C@H]2C[C@@](C)(OC)[C@@H](O)[C@H](C)O2)[C@H](C)[C@@H](O[C@@H]2O[C@H](C)C[C@H](N(C)C)[C@H]2O)[C@](C)(O)C[C@@H](C)/C(=N\OCOCCOC)[C@H](C)[C@@H](O)[C@]1(C)O | inactive
37 | Cc1cccc2sc(N)nc12 | inactive

Test: qHTS assay to identify small molecule antagonists of the estrogen receptor alpha (ER-alpha) signaling pathway using the BG1 cell line - cell viability counter screen (AID 743081; active = well fitted cell-killing curve with a large enough effect in the repeat runs;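 note: compound given together with 17beta-estradiol as the ER stimulus; nearly all actives have a fitted effect of over 45% in size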; note: potency is the fitted concentration of half-maximal effect)
Settings: BG1Luc4E2 viability, CellTiter-Fluor, 22 h; series mostly up to 70.3 µM

Row | SMILES | Potency
38 | C=CC(=O)O | inactive
39 | CN1C(CSCC(F)(F)F)Nc2cc(Cl)c(S(N)(=O)=O)cc2S1(=O)=O (centres undefined) | inactive
40 | CC(C)(C)S | inactive
41 | CNc1c2c(nn1C)CCCC2 | inactive
42 | O=C(O)c1cccc(Oc2ccccc2)c1 | inactive
43 | COc1cc(NS(=O)(=O)c2ccc(N)cc2)nc(C)n1 | inactive
44 | O=C(NC(Cc1cc(=O)[nH]c2ccccc12)C(=O)O)c1ccc(Cl)cc1 (centres undefined) | inactive
45 | CCCCCCCCCCCC(=O)OCC(O)CO (centres undefined) | inactive
46 | Cc1cn([C@H]2C[C@H](F)[C@@H](CO)O2)c(=O)[nH]c1=O | inactive
47 | CC(C)(O)CCc1ccccc1 | inactive
48 | CC(C)CC(O)CC(C)C | inactive
49 | Cc1ccc(N(CCO)CCO)cc1 | inactive
50 | CCCCCCCCCCCCCCCC(=O)OCC | inactive
51 | CC(C)(C)C1(CCc2ccc(Cl)cc2)CO1 (centres undefined) | inactive
52 | Cc1ccc(S(=O)(=O)NC(=O)NC2CCCCC2)cc1 | inactive
53 | O=C(O)CNC(=O)c1ccccc1I | inactive
54 | ClC1=C(Cl)C1(Cl)Cl | inactive
55 | OCC(CO)n1cnc(-c2ccc(F)cc2)c1-c1ccnc(Oc2ccccc2)n1 | inactive
56 | CNC1CCCN(c2c(F)cc3c(=O)c(C(=O)O)cn(C4CC4)c3c2OC)C1 (centres undefined) | inactive

Row | SMILES | Potency
57 | CC[C@H]1OC(=O)[C@H](C)[C@@H](O[C@H]2C[C@@](C)(OC)[C@@H](O)[C@H](C)O2)[C@H](C)[C@@H](O[C@@H]2O[C@H](C)C[C@H](N(C)C)[C@H]2O)[C@](C)(O)C[C@@H](C)CN(C)[C@H](C)[C@@H](O)[C@]1(C)O | inactive
58 | CC(C)C(=O)OCCOc1ccccc1 | inactive
59 | CC1=C2[C@@H]([C@H](C)CC[C@H]2/C=C(\C)C(=O)O)[C@H](O)C1 | inactive
60 | CC(=O)OCCC1CCCCC1 | inactive
61 | CC(C)C1CCC(C(=O)N[C@H](Cc2ccccc2)C(=O)O)CC1 (some centres undefined) | inactive
62 | CCCCCCC(O)CCOC(C)=O (centres undefined) | inactive
63 | CC(C)N(C)C | inactive
64 | CC(C)COC(=O)COc1cc(Cl)c(Cl)cc1Cl | inactive
65 | O=CNNC=O | inactive
66 | C=CC(=O)NC(C)C | inactive
67 | CC1CCCC(=O)C1=O (centres undefined) | inactive
68 | O=c1[nH]c2cc(C(F)(F)F)c(N3CCOCC3)cc2n(CP(=O)(O)O)c1=O | inactive
69 | O=P(O)(O)Oc1ccccc1 | inactive
70 | CCC(CO)(CO)CO | inactive
71 | O=C(Nc1ccc(C(=O)O)c(O)c1)c1ccccc1 | inactive
72 | O=C(CCS)OCC(COC(=O)CCS)(COC(=O)CCS)COC(=O)CCS | inactive
73 | CC[C@H]1OC(=O)[C@H](C)[C@@H](O[C@H]2C[C@@](C)(OC)[C@@H](O)[C@H](C)O2)[C@H](C)[C@@H](O[C@@H]2O[C@H](C)C[C@H](N(C)C)[C@H]2O)[C@](C)(O)C[C@@H](C)/C(=N\OCOCCOC)[C@H](C)[C@@H](O)[C@]1(C)O | inactive and 18.1 µM (active)
74 | Cc1cccc2sc(N)nc12 | inactive
